Consider 40 compounds from PubChem BioAssay (EPA / NIEHS).

In general, AC50 refers to the midpoint of the concentration-response curve, whichever way the signal moves.

Results filed as inconclusive are left out. The source made the active and inactive calls. How the source made its calls: active means hit-call score of the fitted dose curve at least 0.9, where 1 is the maximum; inconclusive means response in the unintended direction; inactive means score below 0.9.

The target in this test is Estrogen receptor (Homo sapiens) + Estrogen receptor beta (Homo sapiens) (UniProt P03372+Q92731). The test is described as follows: OT_ER_ERaERb_1440: Odyssey Thera (OT) 24-hour HEK293T Protein-Complementation Assay for Estrogen Receptor-alpha/-beta Homodimer (AID 2283356).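 Further: hits raise reporter fluorescence and both agonists and antagonists give an increase.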 As for the experimental part: OT_ER_ERaERb_1440 is a cell-based assay that uses HEK293T, a human kidney cell line, with measurements taken at 24 hours after chemical dosing in a 384-well plate.OT_ER_ERaERb_1440 is one of one assay component(s) measured or calculated from the OT_ER_ERaERb_1440 assay. It is designed to make measurements of protein fragment complementation, a form of binding reporter, as detected with fluorescence intensity signals by Protein-fragment Complementation technology.Data from the assay component OT_ER_ERaERb_1440 was analyzed into 1 assay endpoint. This assay endpoint, OT_ER_ERaERb_1440, was analyzed in the positive analysis fitting direction relative to DMSO as the negative control and baseline of activity. Using a type of binding reporter, measures of receptor for gain-of-signal activity can be used to understand the binding at the pathway-level as they relate to the gene ESR1 and ESR2. Furthermore, this assay endpoint can be referred to as a primary readout, because the performed assay has only produced 1 assay endpoint. To generalize the intended target to other relatable targets, this assay endpoint is annotated to the nuclear receptor intended target family, where the subfamily is steroidal.
Chain of Estrogen receptor (Homo sapiens) + Estrogen receptor beta (Homo sapiens) (P03372 whole entry, looked up, the tested form may be a part): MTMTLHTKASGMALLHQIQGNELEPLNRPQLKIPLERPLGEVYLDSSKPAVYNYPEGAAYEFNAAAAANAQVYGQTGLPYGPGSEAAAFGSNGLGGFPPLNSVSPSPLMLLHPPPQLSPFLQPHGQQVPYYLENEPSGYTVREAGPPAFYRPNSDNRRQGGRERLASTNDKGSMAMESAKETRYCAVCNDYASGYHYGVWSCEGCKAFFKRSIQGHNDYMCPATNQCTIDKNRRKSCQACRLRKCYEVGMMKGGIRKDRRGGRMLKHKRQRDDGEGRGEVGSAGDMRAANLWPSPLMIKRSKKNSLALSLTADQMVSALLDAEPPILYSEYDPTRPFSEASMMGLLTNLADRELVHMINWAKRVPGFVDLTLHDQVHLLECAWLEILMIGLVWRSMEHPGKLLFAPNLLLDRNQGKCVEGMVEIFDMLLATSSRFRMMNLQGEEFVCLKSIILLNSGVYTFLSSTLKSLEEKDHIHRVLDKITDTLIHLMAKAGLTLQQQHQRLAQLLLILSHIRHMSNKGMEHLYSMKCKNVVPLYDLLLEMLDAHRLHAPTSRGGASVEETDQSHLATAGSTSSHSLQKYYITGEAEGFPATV
Chain of Estrogen receptor (Homo sapiens) + Estrogen receptor beta (Homo sapiens) (Q92731 whole entry, looked up, the tested form may be a part): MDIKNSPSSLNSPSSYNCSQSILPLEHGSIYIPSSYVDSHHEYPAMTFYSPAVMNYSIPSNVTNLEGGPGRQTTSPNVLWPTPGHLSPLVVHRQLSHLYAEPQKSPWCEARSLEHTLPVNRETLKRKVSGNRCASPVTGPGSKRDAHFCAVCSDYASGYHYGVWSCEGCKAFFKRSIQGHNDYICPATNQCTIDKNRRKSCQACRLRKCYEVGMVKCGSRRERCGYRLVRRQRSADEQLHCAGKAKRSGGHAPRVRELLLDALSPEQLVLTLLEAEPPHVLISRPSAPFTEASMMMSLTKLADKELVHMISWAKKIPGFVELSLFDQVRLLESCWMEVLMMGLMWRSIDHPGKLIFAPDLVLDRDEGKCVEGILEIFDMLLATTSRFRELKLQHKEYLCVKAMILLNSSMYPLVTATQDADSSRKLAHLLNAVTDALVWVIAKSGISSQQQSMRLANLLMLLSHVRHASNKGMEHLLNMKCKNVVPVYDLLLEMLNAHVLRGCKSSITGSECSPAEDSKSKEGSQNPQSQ
Protein-fragment complementation assay, or PCA, is a method for the identification and quantification of protein-protein interactions. In the PCA, the proteins of interest ("bait" and "prey") are each covalently linked to fragments of a third protein (e.g. DHFR, which acts as a "reporter"). Interaction between the bait and the prey proteins brings the fragments of the reporter protein in close proximity to allow them to form a functional reporter protein whose activity can be measured. The OT ER alpha / ER beta assay is a heterodimer PCA of the ligand binding domain (LBD) of ER alpha (amino acids 310-547) and human ER beta (amino acids 263-489) stably expressed in HEK293T cells. […] Fluorescent signal in the basal state of the assay is very low and is primarily punctuate and cytoplasmic. Modulation of this assay is quantified as an increase in mean fluorescence intensity in the nucleus (for agonists) or in the nucleus and cytoplasm (antagonists) relative to vehicle controls, and can be quantified on a high content imaging device or a laser scanning cytometer. The latter instrument is favored for this assay because of the rapid mode of data acquisition, the ability to acquire data from the entire cell population in a well (as opposed to a fraction of the well on the high content devices) and the larger dynamic range typically achieved with this instrument. To assess sensitivity of the ER alpha/ER beta LBD assay to ligand, cells were treated with the ER agonist 17- beta-estradiol (E2) in 10-point concentration- response format for 24 hours and monitored response on a laser scanning plate cytometer (Acumen eX3; TTP Lab Tech).
Turning to `Cc1ccc(C)c(C)c1`, the outcome was inactive.
For the compound `CN1CCCC1=O`, the result was inactive.
For the compound `CCCCCCCCCCCC(=O)OC`, the result was inactive.
With `CCCCCCCCCCO`, the outcome was inactive.
As for `O=C(O)CCCCC(=O)O`, the outcome was inactive.
Turning to `NS(=O)(=O)c1cc2c(cc1Cl)NCNS2(=O)=O`, the result was inactive.
`CCOC(=O)CCC(=O)OCC`: the outcome was inactive.
For `O=[N+]([O-])C(CO)(CO)CO`, the outcome was inactive.
Turning to `O=c1[nH]cc(F)c(=O)[nH]1`, the result was inactive.
Consider `CC(C)(C)c1cc(O)c(C(C)(C)C)cc1O`, for which the outcome was inactive.
For the compound `CNC(=O)[C@H]1O[C@@H](n2cnc3c(NCc4cc(Cl)ccc4OCc4cc(C)no4)ncnc32)[C@H](O)[C@@H]1N`, the outcome was inactive.
As for `Cc1nc(-c2ccc3c(c2)CCN(CCC2CCC(NC(=O)/C=C/c4ccc(F)cc4)CC2)CC3)no1` (stereo not given), the outcome was inactive.
Same read-out and setting: the result for `CCCCCCCC=O` reads “inactive”; that for `CCc1c(C(=O)NN2CCCCC2)nn(-c2ccc(Cl)cc2Cl)c1-c1ccc(Br)cc1`, “inactive”.
Consider `CC(=O)OCCOCCOCCOC(C)=O`, for which the result was inactive.
For `O=C(O)Cc1ccccc1Nc1c(Cl)cccc1Cl`, the result was inactive.
Consider `COc1cc(C=O)ccc1O`, for which the outcome was inactive.
`CCCCCCCCCCC`: the outcome was inactive.
On to `CC(C)c1ccc(C(=O)N=C(N)N)cc1S(C)(=O)=O`, for which the result was inactive.
Turning to `NCC1(Cc2noc(=O)[nH]2)CCCCC1`, the result was inactive.
Regarding `CCCCCCCCCCCCCO`, the outcome was inactive.
For the compound `CCCCN(CCCC)CCCC`, the outcome was inactive.
With `Cc1ccc(N(C)C)cc1`, the result was inactive.
Regarding `Oc1ccc2c(c1)OC[C@@H](N1CCC(O)(c3ccc(F)cc3)CC1)[C@H]2O`, the result was inactive.
Turning to `Nc1ccccc1N`, the result was inactive.
Consider `CC1=C(/C=C/C(C)=C/C=C/C(C)=C/CO)C(C)(C)CCC1`, for which the result was inactive.
Consider `Nc1nc(N)c2nc(CNc3ccc(C(=O)N[C@@H](CCC(=O)O)C(=O)O)cc3)cnc2n1`, for which the result was inactive.
`Cc1cccc(Nc2cc(Cl)nc(SCC(=O)O)n2)c1C`: the outcome was inactive.
Still for that read-out and setting: next, `Oc1ccc2ccccc2c1N=Nc1ccccc1`: “inactive”.
Turning to `O=c1c(O)c(-c2ccc(O)c(O)c2)oc2cc(O)cc(O)c12`, the AC50 was 24.8 µM (active).
`CC(=O)Oc1ccccc1C(=O)O`: the result was inactive.
As to `COCCOCCOC`, the outcome was inactive.
For `C1CCC(SSC2CCCCC2)CC1`, the result was inactive.
`COCCOC[C@H](CC1(C(=O)NC2CCC(C(=O)O)CC2)CCCC1)C(=O)Oc1ccc2c(c1)CCC2` (stereo not given in full): the result was inactive.
On to `Cc1cccc([N+](=O)[O-])c1C`, for which the outcome was inactive.
Regarding `Clc1cc(Cl)c(Cl)cc1Cl`, the result was inactive.
On to `Cc1oc(-c2ccccc2)nc1CCOc1cccc2c1ccn2CCC(=O)O`, for which the outcome was inactive.
For `CCCCC(CC)COC(=O)CC(C(=O)OCC(CC)CCCC)S(=O)(=O)O` (stereo not given), the outcome was inactive.
Turning to `CCCCCCC(=O)OCC`, the result was inactive.
As for `CCCCOC(=O)CCCCCCCCC(=O)OCCCC`, the result was inactive.
